Data published in PubChem BioAssay AID1159580 (chemical genetic matrix, 2015).
“And” between values parts separate entries of the source, which are not always exact repeats. Identical values can stand only once. The whole screen tested about 5,500 compounds, of which about 2,000 (36%) were called active. About 18% were inconclusive and are not listed. No stated cut-off is given here; in the data, active means normalized growth mostly below about 0.91 (no sharp cut-off); inconclusive means no clear call, values can overlap the other calls; inactive means mostly above about 0.92. Some of the results follow.

Assay: chemical genetic growth profiling, strain panel (AID 1159580);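 further: tested at 20 µM; growth read once vehicle control cultures reached saturation at 30 °C; 1 = growth at the plate median or of vehicle wells; lower values mean less growth of the strain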
Conditions: S. cerevisiae deletion strains, growth OD

Measured: normalized growth

NCCSSCCN
inactive: locus YAL013W, strain DEP1, active compounds read low 1.01 | locus YAL021C, strain ccr4, active compounds read low 0.998 | locus YAL026C, strain drs2, active compounds read low 0.999 | locus YAL030W, strain snc1, active compounds read low 0.994 | locus YAL040C, strain CLN3, active compounds read low 1.02 | locus YBL061C, strain skt5, active compounds read low 0.997 | locus YBR009C, strain hhf1, active compounds read low 0.992 | locus YBR021W, strain FUR4, active compounds read low 1.01 | locus YBR023C, strain chs3, active compounds read low 0.991 | locus YBR171W, strain sec66, active compounds read low 0.988 | locus YBR229C, strain ROT2, active compounds read low 1 | locus YBR231C, strain swc5, active compounds read low 0.994 | locus YBR279W, strain paf1, active compounds read low 0.996 | locus YCL011C, strain gbp2, active compounds read low 1 | locus YCL016C, strain dcc1, active compounds read low 1 | locus YCL029C, strain bik1, active compounds read low 1.03 | locus YCL061C, strain MRC1 (second series), active compounds read low 1 | locus YCL069W, strain vba3, active compounds read low 0.997 | locus YCR088W, strain abp1, active compounds read low 0.991 | locus YDL005C, strain med2, active compounds read low 0.988 | locus YDL035C, strain GPR1, active compounds read low 1.01 | locus YDL040C, strain nat1, active compounds read low 0.996 | locus YDL074C, strain BRE1, active compounds read low 1.03 | locus YDL101C, strain DUN1, active compounds read low 1.03 | locus YDL134C, strain PPH21, active compounds read low 1.01 | locus YDL185W, strain tfp1, active compounds read low 1 | locus YDL192W, strain arf1, active compounds read low 1 | locus YDR001C, strain nth1, active compounds read low 0.992 | locus YDR069C, strain doa4, active compounds read low 0.983 | locus YDR101C, strain arx1, active compounds read low 1.01 | locus YDR137W, strain rgp1, active compounds read low 1.03 | locus YDR150W, strain NUM1, active compounds read low 1.01 | locus YDR159W, strain sac3, active compounds read low 1.01 | locus YDR162C, strain NBP2, active compounds read low 1.01 | locus YDR195W, strain ref2 0.975 | locus YDR297W, strain sur2, active compounds read low 1 | locus YDR318W, strain mcm21, active compounds read low 1.01 | locus YDR334W, strain swr1, active compounds read low 0.996 | locus YDR335W, strain msn5, active compounds read low 0.991 | locus YDR388W, active compounds read low 1.01 | locus YDR392W, strain spt3, active compounds read low 1.01 | locus YDR502C, strain sam2, active compounds read low 0.996 | locus YEL003W, strain gim4, active compounds read low 0.994 | locus YEL037C, strain rad23, active compounds read low 1 | locus YEL061C, strain CIN8 (second series), active compounds read low 0.989 | locus YEL061C, strain CIN8, active compounds read low 1 | locus YER002W, strain NOP16, active compounds read low 1.02 | locus YER015W, strain faa2, active compounds read low 1 | locus YER016W, strain bim1, active compounds read low 0.992 | locus YER110C, active compounds read low 1.01 | locus YER111C, strain swi4, active compounds read low 0.989 | locus YER155C, strain BEM2 (second series), active compounds read low 0.952 | locus YER155C, strain BEM2, active compounds read low 1.01 | locus YER167W, strain BCK2, active compounds read low 0.997 | locus YFR010W, strain ubp6, active compounds read low 0.994 | locus YGL078C, strain dbp3, active compounds read low 1 | locus YGL086W, strain mad1, active compounds read low 0.985 | locus YGL167C, strain pmr1, active compounds read low 0.993 | locus YGL173C, strain kem1, active compounds read low 0.99 | locus YGL227W, strain vid30, active compounds read low 0.99 | locus YGL240W, strain doc1, active compounds read low 0.978 | locus YGL248W, strain PDE1, active compounds read low 1 | locus YGL253W, strain hxk2, active compounds read low 0.995 | locus YGR078C, strain PAC10, active compounds read low 1.02 and 1 | locus YGR135W, strain pre9, active compounds read low 0.997 | locus YGR229C, strain SMI1, active compounds read low 0.982 | locus YGR252W, strain gcn5, active compounds read low 0.918 | locus YHR013C, strain ard1, active compounds read low 0.996 | locus YHR027C, strain rpn1, active compounds read low 0.997 | locus YHR030C, strain SLT2, active compounds read low 1 and 1.05 | locus YHR079C, strain IRE1 (second series), active compounds read low 1.02 | locus YHR079C, strain IRE1, active compounds read low 1.05 | locus YHR094C, strain hxt1, active compounds read low 1.01 | locus YHR129C, strain ARP1, active compounds read low 1.02 | locus YHR142W, strain chs7, active compounds read low 1.01 | locus YHR200W, strain rpn10, active compounds read low 1.01 | locus YIL066C, strain RNR3, active compounds read low 1.02 | locus YIL073C, strain SPO22, active compounds read low 1.02 | locus YIL125W, strain kgd1, active compounds read low 0.996 | locus YIR030C, strain dcg1, active compounds read low 1.01 | locus YJL092W, strain hpr5, active compounds read low 1 | locus YJL095W, strain BCK1 (second series), active compounds read low 0.989 | locus YJL095W, strain BCK1, active compounds read low 1.04 and 1.06 | locus YJL115W, strain asf1, active compounds read low 0.988 | locus YJL129C, strain trk1, active compounds read low 0.986 | locus YJL134W, strain LCB3, active compounds read low 1 | locus YJL154C, strain vps35, active compounds read low 0.993 | locus YJL164C, strain tpk1, active compounds read low 1.01 | locus YJL166W, strain qcr8, active compounds read low 0.989 | locus YJL168C, strain set2, active compounds read low 1.01 | locus YJL187C, strain SWE1 (second series), active compounds read low 1.03 | locus YJL187C, strain SWE1, active compounds read low 0.993 | locus YJR043C, strain POL32, active compounds read low 1.03 | locus YJR066W, strain TOR1, active compounds read low 0.918 | locus YJR075W, strain HOC1, active compounds read low 1.01
